Assay results taken from PubChem BioAssay AID1159580 (chemical genetic matrix, 2015).
“And” between values parts separate entries of the source, which are not always exact repeats. Equal entries are not always repeated. Screen size: about 5,500 compounds; about 2,000 (36%) were called active. Another 18% or so got no clear call; they are omitted. No stated cut-off is given here; in the data, active means normalized growth mostly below about 0.91 (no sharp cut-off); inconclusive means no clear call, values can overlap the other calls; inactive means mostly above about 0.92. This is one part of the list.

Assay: chemical genetic growth profiling, strain panel (AID 1159580);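 further: tested at 20 µM; growth read once vehicle control cultures reached saturation at 30 °C; 1 = growth at the plate median or of vehicle wells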
Conditions: S. cerevisiae deletion strains, growth OD

Measured: normalized growth

NC[C@@H]1O[C@H](O[C@@H]2[C@@H](CO)OC(O[C@@H]3[C@@H](O)[C@H](N)C[C@H](N)[C@H]3O[C@H]3O[C@H](CO)[C@@H](O)[C@H](O)[C@H]3N)[C@@H]2O)[C@H](N)[C@@H](O)[C@@H]1O (stereo partly drawn)
inactive: locus YAL021C, strain ccr4, stronger effect = lower value 0.996 | locus YAL026C, strain drs2, stronger effect = lower value 0.992 | locus YAL030W, strain snc1, stronger effect = lower value 0.995 | locus YBL061C, strain skt5, stronger effect = lower value 0.995 | locus YBR009C, strain hhf1, stronger effect = lower value 0.986 | locus YBR021W, strain FUR4, stronger effect = lower value 1.03 | locus YBR023C, strain chs3, stronger effect = lower value 0.999 | locus YBR171W, strain sec66, stronger effect = lower value 0.973 | locus YBR229C, strain ROT2, stronger effect = lower value 0.96 | locus YBR231C, strain swc5, stronger effect = lower value 0.992 | locus YBR279W, strain paf1, stronger effect = lower value 0.992 | locus YCL011C, strain gbp2, stronger effect = lower value 0.985 | locus YCL016C, strain dcc1, stronger effect = lower value 0.988 | locus YCL029C, strain bik1, stronger effect = lower value 1 | locus YCL061C, strain MRC1, stronger effect = lower value 0.953 | locus YCL069W, strain vba3, stronger effect = lower value 0.992 | locus YCR088W, strain abp1, stronger effect = lower value 0.997 | locus YDL005C, strain med2, stronger effect = lower value 0.992 | locus YDL035C, strain GPR1, stronger effect = lower value 0.996 | locus YDL040C, strain nat1, stronger effect = lower value 0.984 | locus YDL074C, strain BRE1, stronger effect = lower value 0.961 | locus YDL101C, strain DUN1, stronger effect = lower value 0.98 | locus YDL134C, strain PPH21, stronger effect = lower value 1.01 | locus YDL185W, strain tfp1, stronger effect = lower value 0.982 | locus YDL192W, strain arf1, stronger effect = lower value 0.991 | locus YDR001C, strain nth1, stronger effect = lower value 0.995 | locus YDR069C, strain doa4, stronger effect = lower value 0.994 | locus YDR101C, strain arx1, stronger effect = lower value 0.985 | locus YDR137W, strain rgp1, stronger effect = lower value 1.01 | locus YDR159W, strain sac3, stronger effect = lower value 0.966 | locus YDR162C, strain NBP2, stronger effect = lower value 0.998 | locus YDR195W, strain ref2 0.981 | locus YDR297W, strain sur2, stronger effect = lower value 0.992 | locus YDR318W, strain mcm21, stronger effect = lower value 1 | locus YDR334W, strain swr1, stronger effect = lower value 0.989 | locus YDR335W, strain msn5, stronger effect = lower value 0.998 | locus YDR388W, stronger effect = lower value 0.992 | locus YDR392W, strain spt3, stronger effect = lower value 0.974 | locus YDR502C, strain sam2, stronger effect = lower value 0.988 | locus YEL003W, strain gim4, stronger effect = lower value 0.986 | locus YEL037C, strain rad23, stronger effect = lower value 0.977 | locus YEL061C, strain CIN8 (second series), stronger effect = lower value 0.988 | locus YEL061C, strain CIN8, stronger effect = lower value 0.985 | locus YER015W, strain faa2, stronger effect = lower value 0.995 | locus YER016W, strain bim1, stronger effect = lower value 0.989 | locus YER110C, stronger effect = lower value 0.994 | locus YER111C, strain swi4, stronger effect = lower value 0.988 | locus YER155C, strain BEM2 (second series), stronger effect = lower value 0.985 | locus YER155C, strain BEM2, stronger effect = lower value 1 | locus YER167W, strain BCK2, stronger effect = lower value 1.01 | locus YFR010W, strain ubp6, stronger effect = lower value 0.996 | locus YGL078C, strain dbp3, stronger effect = lower value 0.995 | locus YGL086W, strain mad1, stronger effect = lower value 0.983 | locus YGL167C, strain pmr1, stronger effect = lower value 1 | locus YGL173C, strain kem1, stronger effect = lower value 0.984 | locus YGL227W, strain vid30, stronger effect = lower value 0.999 | locus YGL240W, strain doc1, stronger effect = lower value 0.991 | locus YGL248W, strain PDE1, stronger effect = lower value 0.969 | locus YGL253W, strain hxk2, stronger effect = lower value 0.988 | locus YGR078C, strain PAC10, stronger effect = lower value 0.968 | locus YGR135W, strain pre9, stronger effect = lower value 1.05 | locus YGR229C, strain SMI1, stronger effect = lower value 1 | locus YGR252W, strain gcn5, stronger effect = lower value 1.02 | locus YHR013C, strain ard1, stronger effect = lower value 0.988 | locus YHR027C, strain rpn1, stronger effect = lower value 0.999 | locus YHR030C, strain SLT2, stronger effect = lower value 1 and 0.966 | locus YHR079C, strain IRE1 (second series), stronger effect = lower value 0.993 | locus YHR079C, strain IRE1, stronger effect = lower value 0.974 | locus YHR094C, strain hxt1, stronger effect = lower value 0.997 | locus YHR129C, strain ARP1, stronger effect = lower value 1 | locus YHR142W, strain chs7, stronger effect = lower value 0.983 | locus YHR200W, strain rpn10, stronger effect = lower value 0.993 | locus YIL066C, strain RNR3, stronger effect = lower value 0.969 | locus YIL073C, strain SPO22, stronger effect = lower value 1.07 | locus YIL125W, strain kgd1, stronger effect = lower value 0.992 | locus YIR030C, strain dcg1, stronger effect = lower value 0.993 | locus YJL092W, strain hpr5, stronger effect = lower value 0.993 | locus YJL095W, strain BCK1 (second series), stronger effect = lower value 0.992 | locus YJL095W, strain BCK1, stronger effect = lower value 0.959 and 0.976 | locus YJL115W, strain asf1, stronger effect = lower value 0.984 | locus YJL129C, strain trk1, stronger effect = lower value 0.977 | locus YJL134W, strain LCB3, stronger effect = lower value 0.999 | locus YJL154C, strain vps35, stronger effect = lower value 0.987 | locus YJL164C, strain tpk1, stronger effect = lower value 0.948 | locus YJL166W, strain qcr8, stronger effect = lower value 0.986 | locus YJL168C, strain set2, stronger effect = lower value 0.987 | locus YJL187C, strain SWE1 (second series), stronger effect = lower value 0.954 | locus YJL187C, strain SWE1, stronger effect = lower value 0.992
